# Measured values published in PubChem BioAssay AID1159580 (chemical genetic matrix, 2015).
# The whole screen tested about 5,500 compounds, of which about 2,000 (36%) were called active. Roughly 18% stayed inconclusive and do not appear here. This is one part of the list. Unmarked numbers belong to inactive results. Rule as the data show it: active = normalized growth mostly below about 0.91 (no sharp cut-off); inconclusive = no clear call, values can overlap the other calls; inactive = mostly above about 0.92.
# Test: chemical genetic growth profiling, strain panel (AID 1159580);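 also: tested at 20 µM; growth read once vehicle control cultures reached saturation at 30 °C; 1 = growth at the plate median or of vehicle wells; lower values mean less growth of the strain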
# Settings: S. cerevisiae deletion strains, growth OD
# [1] = locus YHR030C, strain SLT2, hits give low values
# [2] = locus YHR079C, strain IRE1, hits give low values
# [3] = locus YJL095W, strain BCK1, hits give low values
# [4] = locus YJR066W, strain TOR1, hits give low values
# [5] = locus YLR113W, strain HOG1, hits give low values
# [6] = locus YNL183C, strain NPR1, hits give low values
# [7] = locus YOR231W, strain MKK1, hits give low values
# [8] = locus YPL256C, strain CLN2, hits give low values
compound,measurement,setting,value
CC(C)CC(NC(=O)CCN)C(=O)O (centres undefined),normalized growth,[1],0.976
same,normalized growth,[2],0.964
same,normalized growth,[3],0.974
same,normalized growth,[4],0.896
same,normalized growth,[5],0.986
same,normalized growth,[6],0.886
same,normalized growth,[7],0.993
same,normalized growth,[8],0.975
NCCCN=c1ccc2c3c1c(O)c1c(O)ccc(=O)c1c3[nH]n2CCNCCO,normalized growth,"locus YAR019C, strain CDC15, hits give low values",0.984
same,normalized growth,"locus YBL105C, strain PKC1, hits give low values",0.977
same,normalized growth,"locus YBR135W, strain CKS1, hits give low values",0.986
same,normalized growth,"locus YBR136W, strain MEC1, hits give low values",0.97
same,normalized growth,"locus YBR160W, strain CDC28, hits give low values",0.982
same,normalized growth,"locus YDL017W, strain CDC7, hits give low values",0.976
same,normalized growth,"locus YDL028C, strain MPS1, hits give low values",0.976
same,normalized growth,"locus YDL101C, strain DUN1, hits give low values",0.969
same,normalized growth,"locus YDL108W, strain KIN28, hits give low values",0.978
same,normalized growth,"locus YDL132W, strain cdc53, hits give low values",0.979
same,normalized growth,"locus YDL214C, strain PRR2, hits give low values",0.993
same,normalized growth,"locus YDR052C, strain DBF4, hits give low values",0.976
same,normalized growth,"locus YDR054C, strain cdc34, hits give low values",0.974
same,normalized growth,"locus YDR226W, strain ADK1, hits give low values",0.984
same,normalized growth,"locus YDR477W, strain SNF1, hits give low values",0.977
same,normalized growth,"locus YER123W, strain YCK3, hits give low values",0.978
same,normalized growth,"locus YER133W, strain GLC7, hits give low values",0.977
same,normalized growth,"locus YFL009W, strain cdc4, hits give low values",0.982
same,normalized growth,"locus YFL029C, strain CAK1, hits give low values",0.986
same,normalized growth,"locus YFR003C, strain YPI1, hits give low values",0.973
same,normalized growth,"locus YFR019W, strain FAB1, hits give low values",0.948
same,normalized growth,"locus YFR028C, strain CDC14, hits give low values",0.981
same,normalized growth,"locus YGR040W, strain KSS1, hits give low values",0.977
same,normalized growth,"locus YGR052W, strain FMP48, hits give low values",0.984
same,normalized growth,"locus YGR092W, strain DBF2, hits give low values",0.688
same,normalized growth,[1],1.03
same,normalized growth,[2],1.01
same,normalized growth,"locus YHR082C, strain KSP1, hits give low values",1.05
same,normalized growth,"locus YHR205W, strain SCH9, hits give low values",0.916
same,normalized growth,"locus YIL147C, strain SLN1, hits give low values",0.969
same,normalized growth,[3],0.893
same,normalized growth,"locus YJL128C, strain PBS2, hits give low values",0.957
same,normalized growth,"locus YJL157C, strain FAR1, hits give low values",0.994
same,normalized growth,"locus YJR016C, strain ILV3, hits give low values",0.982
same,normalized growth,"locus YJR066W, strain TOR1 (second series), hits give low values",0.964
same,normalized growth,[4],1.01
same,normalized growth,"locus YKL048C, strain ELM1, hits give low values",0.94
same,normalized growth,"locus YKL067W, strain YNK1, hits give low values",0.983
same,normalized growth,"locus YKL101W, strain HSL1, hits give low values",0.957
same,normalized growth,"locus YKL193C, strain SDS22, hits give low values",0.971
same,normalized growth,"locus YKL203C, strain TOR2, hits give low values",1.01
same,normalized growth,[5],0.982
same,normalized growth,"locus YLR133W, strain CKI1, hits give low values",0.993
same,normalized growth,"locus YLR403W, strain SFP1, hits give low values",0.916
same,normalized growth,"locus YML070W, strain DAK1, hits give low values",0.956
same,normalized growth,"locus YMR001C, strain CDC5, hits give low values",0.984
same,normalized growth,"locus YMR205C, strain PFK2 (second series), hits give low values",1
same,normalized growth,"locus YMR277W, strain FCP1, hits give low values",0.975
same,normalized growth,"locus YNL006W, strain LST8, hits give low values",0.989
same,normalized growth,"locus YNL020C, strain ARK1, hits give low values",0.992
same,normalized growth,"locus YNL161W, strain CBK1, hits give low values",0.986
same,normalized growth,[6],1
same,normalized growth,"locus YNL207W, strain RIO2, hits give low values",0.975
same,normalized growth,"locus YNL222W, strain SSU72, hits give low values",0.995
same,normalized growth,"locus YNL307C, strain MCK1 (second series), hits give low values",0.82
same,normalized growth,"locus YOL078W, strain AVO1, hits give low values",0.971
same,normalized growth,"locus YOL136C, strain PFK27, hits give low values",0.965
same,normalized growth,"locus YOR061W, strain CKA2, hits give low values",0.874
same,normalized growth,"locus YOR119C, strain RIO1, hits give low values",1
same,normalized growth,[7],0.996
same,normalized growth,"locus YOR329C, strain SCD5, hits give low values",0.975
same,normalized growth,"locus YPL031C, strain PHO85, hits give low values",0.96
same,normalized growth,"locus YPL153C, strain RAD53, hits give low values",0.97
same,normalized growth,"locus YPL204W, strain HRR25, hits give low values",0.951
same,normalized growth,"locus YPL209C, strain IPL1, hits give low values",0.98
same,normalized growth,[8],1.16 [resistant] (active)
same,normalized growth,"locus YPR025C, strain CCL1, hits give low values",0.979
same,normalized growth,"locus YPR106W, strain ISR1, hits give low values",0.976
same,normalized growth,"locus YPR111W, strain DBF20, hits give low values",0.979
same,normalized growth,"strain NNK1, hits give low values",0.978
same,normalized growth,"strain TSCII, hits give low values",0.981
